HT1080NT lethal – kills 2HG-producing HT-1080-NT fibrosarcoma cells. HT-1080-NT fibrosarcoma viability, CellTiter-Glo ATP luminescence, 48 h. Potency, µM (doses to about 46.1 µM), without a hit: at the top dose activity, negative = less viability, most hits filed as cytotoxic. 1.6% of 360,000 active. AID 686970;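 further: NT is the 2HG producing partner of a matched IDH1 knockdown line; potency means the concentration at half of the fitted maximal effect; 0% = DMSO-treated cells and -100% = media-only wells without cells; nearly all actives have a fitted effect of over 55% in size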
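HT-1080-NT; 750 cells/well; 5% FBS RPMI; 48 h compound, 37 degrees C; CellTiter-Glo luminescence; curve fitting and curve-class assignment.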
KB-V1 cytotox – kills drug-selected multidrug resistant KB-V1 cells | KB-V1 MDR cells viability, CellTiter-Glo, 72 h | Potency, µM (top dose mostly 46.1 µM), usual class: cytotoxic | 3.4% of 400,000 active | AID 1347076; further: potency means the concentration at half of the fitted maximal effect; nearly all actives have a fitted effect of over 60% in size
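Drug-selected KB-V1 cells, grown in DMEM lacking phenol red with 10% FBS, receive compound titrations; after three days at 37 degrees C, surviving cell ATP is quantified by CellTiter-Glo luminescence and responses normalized and curve-fitted.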
IL1B secr inh – inflammasome signaling inhibition, IL-1 beta readout; AID 743279; activity change, % at 57.5 µM; 4.7% of 360,000 active; THP-1 LPS/ATP IL-1B secretion, AlphaLISA, 16 h; stronger effect = lower value; in the data active means activity change below about -50%; inconclusive means mostly about -30% to -49%
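THP-1 cells pretreated 1 hr with compounds (up to 57.5 uM final), then stimulated with LPS (250 ng/mL final) plus ATP (1.25 mM final); secreted IL-1B measured by AlphaLISA after 16 hr, decreased signal indicating inhibition.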
KB-3-1 tox – kills parental KB-3-1 adenocarcinoma cells. Potency, µM (top dose mostly 46.1 µM), usual class: cytotoxic. 1.4% of 400,000 active. KB-3-1 viability, CellTiter-Glo ATP luminescence, 72 h; further: potency means the concentration at half of the fitted maximal effect; nearly all actives have a fitted effect of over 60% in size
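Luminescent ATP read-out (CellTiter-Glo) measures survival of drug-naive KB-3-1 cells after 72 h compound exposure at 37 °C. Titration series was screened from lowest to highest concentration, with DMSO vehicle plates as background controls.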
HT1080 IDH1KD tx – kills HT-1080 cells with IDH1 knockdown | 2% of 360,000 active | AID 686971 | HT-1080 IDH1 knockdown viability, ATP luminescence, 48 h | Potency, µM (series often up to 46.1 µM), inactives show at the highest dose activity, negative = toxicity, actives largely listed as cytotoxic;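 further: potency means the concentration at half of the fitted maximal effect; 0% = DMSO wells and -100% = cell-free medium wells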
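IDH1KD HT-1080 cells, 750/well, RPMI + 5% FBS; compound pinned after 2 h settling; 48 h, 37 °C; CellTiter-Glo luminescence; % activity normalised to DMSO and no-cell wells; curves fitted, classed by r2 and efficacy.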
Active calls of the source: *. Shown are actives, neighbours in structure and some others; about 8.8% of the full set was active somewhere. Unless noted, the call rests on the fitted dose curve; in most records, active means well fitted curve in the direction sought with a large enough effect; inconclusive means small, poorly fitted or top-dose-only effect, or another doubt; inactive means no such curve, though single readings can be large; an effect the other way counts as inactive or inconclusive. Unless noted, on the % scale 0 is the no-effect control and ±100 the full control effect.

How did COc1ccc(C(=O)c2cn[nH]c2-c2cc(Cl)ccc2O)cc1 do in these assays?
HT1080NT lethal: 6%; KB-V1 cytotox: 18µM*; IL1B secr inh: -11; KB-3-1 tox: inconclusive; HT1080 IDH1KD tx: 0%

What do the screens show for `COc1ccc2c(-c3ccccc3)cc(SCC(=O)N(C)C)nc2c1`?
HT1080NT lethal: 0%; KB-V1 cytotox: inactive; IL1B secr inh: -68*; KB-3-1 tox: inactive; HT1080 IDH1KD tx: -16%

How did C=C(C)Cc1c(C)c(C#N)c2[nH]c3ccccc3n2c1=O do in these assays?
HT1080NT lethal: -13%; KB-V1 cytotox: inconclusive; IL1B secr inh: 21; KB-3-1 tox: inconclusive; HT1080 IDH1KD tx: 16µM*

What do the screens show for `COc1ccc(C(=O)N/C(=C\c2ccccc2)C(=O)N2CCOCC2)cc1`?
HT1080NT lethal: 10%; KB-V1 cytotox: inactive; IL1B secr inh: -15; KB-3-1 tox: inactive; HT1080 IDH1KD tx: 17%

Results for Cc1ccc(C(=O)OCC(=O)N(C)C2CCS(=O)(=O)C2)cc1[N+](=O)[O-] (stereo not drawn) ?
HT1080NT lethal: 3%; KB-V1 cytotox: inactive; IL1B secr inh: 2; KB-3-1 tox: inactive; HT1080 IDH1KD tx: -1%

Results for N#CC(=Cc1ccnc2ccccc12)c1ccccc1 ?
HT1080NT lethal: -1%; KB-V1 cytotox: inconclusive; IL1B secr inh: -26; KB-3-1 tox: inactive; HT1080 IDH1KD tx: -17%

What do the screens show for `Cc1ccc(C)c(C(=O)CN2C3=NCCCN3c3ccccc32)c1`?
HT1080NT lethal: inconclusive; KB-V1 cytotox: inactive; IL1B secr inh: -66*; KB-3-1 tox: inactive; HT1080 IDH1KD tx: inconclusive

What do the screens show for `O=C(c1ccco1)N1CCN(S(=O)(=O)/C=C/c2ccccc2)CC1`?
HT1080NT lethal: -4%; KB-V1 cytotox: inactive; IL1B secr inh: 14; KB-3-1 tox: inactive; HT1080 IDH1KD tx: 1%

How did COc1ccc(C(=O)N/N=C/c2ccc(OC)c(CSc3ccccn3)c2)cc1 do in these assays?
HT1080NT lethal: -1%; KB-V1 cytotox: inactive; IL1B secr inh: inconclusive; KB-3-1 tox: inactive; HT1080 IDH1KD tx: -6%

What do the screens show for `CC(C)CCNC(=O)c1ccc2nc(CCc3ccccc3)oc2c1`?
KB-V1 cytotox: inactive; KB-3-1 tox: inactive

What do the screens show for `O=C1C(Cl)=C(NCCc2ccccc2)C(=O)N1CCc1ccccc1`?
HT1080NT lethal: -1%; KB-V1 cytotox: inactive; IL1B secr inh: -19; KB-3-1 tox: inactive; HT1080 IDH1KD tx: 0%

How did COc1cc2[nH]c3c(Cl)ncnc3c2cc1OC do in these assays?
HT1080NT lethal: 12%; KB-V1 cytotox: inactive; IL1B secr inh: -61*; KB-3-1 tox: inactive; HT1080 IDH1KD tx: -1%

How did O=C(CN1C(=O)C2(SCC(=O)N2c2ccccc2)c2ccccc21)Nc1ccccc1C(F)(F)F (stereo not drawn) do in these assays?
KB-V1 cytotox: inactive; KB-3-1 tox: inactive

How did COc1ccc(CCNC(=O)C(=O)NCC2CCCN2S(=O)(=O)c2ccccc2)cc1OC (stereo not drawn) do in these assays?
HT1080NT lethal: -10%; KB-V1 cytotox: inactive; IL1B secr inh: -23; KB-3-1 tox: inactive; HT1080 IDH1KD tx: -17%

How did Cc1c(/C=C(\C#N)C(=O)Nc2cccc(Cl)c2)c2ccccc2n1Cc1ccccc1Cl do in these assays?
KB-V1 cytotox: inactive; KB-3-1 tox: inconclusive

Results for Cc1ccc(C)c(N=Nc2nc3ccccc3n2C)c1 ?
HT1080NT lethal: 4µM*; KB-V1 cytotox: 15µM*; IL1B secr inh: -80*; KB-3-1 tox: inactive; HT1080 IDH1KD tx: 7.9µM*

Results for CN(C(=O)CN1C(=O)NC(C)(c2cccc(Br)c2)C1=O)C1CCCCC1 (stereo not drawn) ?
HT1080NT lethal: 4%; KB-V1 cytotox: 23µM*; IL1B secr inh: -89*; KB-3-1 tox: inactive; HT1080 IDH1KD tx: 13%

Results for O=C(NCc1ccccn1)c1cccc(S(=O)(=O)NCc2ccccc2)c1 ?
HT1080NT lethal: 0%; KB-V1 cytotox: inactive; IL1B secr inh: 2; KB-3-1 tox: inactive; HT1080 IDH1KD tx: 15%

Results for N#Cc1c(N2CCN(C(=O)c3ccco3)CC2)nc(-c2ccccc2)c2c1CCCC2 ?
HT1080NT lethal: inconclusive; KB-V1 cytotox: 21µM*; IL1B secr inh: -52*; KB-3-1 tox: inactive; HT1080 IDH1KD tx: inconclusive
